LDHA inh = LDHA (human) enzyme inhibition. activity change, % (values are at about 110 or 230 µM). 0.15% of 480,000 active. purified LDHA, NADH/diaphorase-resazurin fluorescence; hits give low values; in the data active = activity change below about -30%; inconclusive = mostly about -25% to -30%;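 also: plate controls were DMSO wells for no effect and wells without enzyme for full effect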
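Resorufin fluorescence (ex540/em590), read at 0 and 20 min after diaphorase/resazurin addition, reports the NADH left after a 5 min room-temperature reaction of 2 nM human LDH5 with 0.06 mM NADH and 0.2 mM pyruvate.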
A549 tox-1 = counter-screen for Nrf2 inhibitors: cytotoxicity in A549 cells. A549 ARE-Fluc cells, CellTiter-Fluor viability, 18-24 h. Potency, µM (top dose mostly 46 µM), inactives show at the top dose activity change, negative = cytotoxicity, actives largely listed as inhibitors. 0.16% of 390,000 active. AID 504648; also: potency is read from the fitted curve at half-maximal effect; % is scaled to controls: 0 for no effect and ±100 for the full control effect
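Cytotoxicity counterscreen: CellTiter-Fluor fluorescence was measured in A549 ARE_Fluc cells after 18-24 h of compound exposure in a concentration series. The subsequent BugLite luminescent read reports ARE-luciferase activity.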
Nrf2 activator = activators of Nrf2 (ARE) signaling; AREc32 ARE-luciferase reporter (MCF7-derived line), luminescence, 24 h; Potency, µM (top dose mostly 46.1 µM), for inactives: at the top dose activation, actives largely listed as activators; 0.31% of 410,000 active; AID 624171; also: potency is read from the fitted curve at half-maximal effect; % of control where 0% means no effect; nearly all actives have a fitted effect of over 65% in size
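Quantitative high-throughput format: AREc32 reporter cells, 1000 per well, received compound by pin transfer and were incubated 24 hr at 37 deg C, 5% CO2, before Steady-Glo luminescence detection.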
12-LOX inh = ALOX12 (human) lipoxygenase inhibition; P18054; purified 12hLO, xylenol orange hydroperoxide absorbance; 1.1% of 580,000 active; Potency, µM (highest dose often 108 µM), without a hit: at the highest dose activity change, negative = inhibition, actives largely listed as inhibitors; also: potency is read from the fitted curve at half-maximal effect; % is scaled to controls: 0 for no effect and ±100 for the full control effect
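Purified human 12hLO (150 nM final) in 25 mM Hepes, 0.01% Triton X-100, pH 7.0 was preincubated 15 min at room temperature with compound. Then 40 uM arachidonic acid was added, 30 min. Hydroperoxide was read by Fe-XO absorbance ratio 573/405 nm.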
mIDH1 inhibitor = blocks human mutant IDH1 R132H enzyme; IDH1-R132H enzyme, NADPH consumption, diaphorase/resazurin fluorescence; 0.093% of 390,000 active; O75874; AID 602179; Potency, µM (doses to about 76.6 µM), for inactives: at the top dose activity change, negative = inhibition, usual class: inhibitors; also: potency is read from the fitted curve at half-maximal effect; % is scaled to controls: 0 for no effect and ±100 for the full control effect; nearly all actives have a fitted effect of over 65% in size
Target sequence (O75874 whole entry R132H, stated change not applied): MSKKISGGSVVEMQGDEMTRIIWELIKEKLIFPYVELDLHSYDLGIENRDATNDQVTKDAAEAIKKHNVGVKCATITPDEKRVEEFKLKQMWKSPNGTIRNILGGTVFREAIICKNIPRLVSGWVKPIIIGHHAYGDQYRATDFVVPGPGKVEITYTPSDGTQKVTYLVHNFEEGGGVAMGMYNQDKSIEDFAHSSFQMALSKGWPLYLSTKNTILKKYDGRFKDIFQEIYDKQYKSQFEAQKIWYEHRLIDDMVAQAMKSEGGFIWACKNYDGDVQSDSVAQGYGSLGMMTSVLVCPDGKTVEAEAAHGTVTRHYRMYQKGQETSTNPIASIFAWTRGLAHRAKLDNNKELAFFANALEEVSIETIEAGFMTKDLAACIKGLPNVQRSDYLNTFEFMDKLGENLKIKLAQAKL
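IDH1-R132H (0.5 ug/mL dispensed) in pH 7.5 Tris buffer was preincubated 30 min with compound, then given a substrate mix of 0.016 mM NADPH and 2 mM alpha-KG for 80 min at room temperature; remaining NADPH was read by diaphorase/resazurin fluorescence.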
Nrf2 inh = inhibitors of Nrf2 signaling. A549 ARE-Fluc reporter, luciferase luminescence, 18-24 h. Potency, µM (doses to about 46 µM), inactives show at the highest dose activity change, negative = inhibition, hits mostly inhibitors. 2.1% of 360,000 active; also: potency is read from the fitted curve at half-maximal effect; % is scaled to controls: 0 for no effect and ±100 for the full control effect; nearly all actives have a fitted effect of over 60% in size
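Concentration-response testing used A549 ARE_Fluc cells at 5000 cells/well. Following an 18-24 h compound incubation, viability was read by fluorescence (Ex 405/Em 525) and luciferase output by luminescence.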
FLuc enzyme inh = firefly luciferase inhibition, Nrf2 hit validation | Potency, µM (series often up to 57.5 µM), for the others: at the top dose activity change, negative = inhibition, hits mostly inhibitors | purified firefly luciferase, luminescence inhibition | shares compounds with Nrf2 inh | AID 720522 | 4% of 1,400 active; also: potency is read from the fitted curve at half-maximal effect; % is scaled to controls: 0 for no effect and ±100 for the full control effect; nearly all actives have a fitted effect of over 65% in size
A549 tox-2 = counter-screen for Nrf2 inhibitors: cytotoxicity in A549 ARE cells | shares compounds with Nrf2 inh | A549 ARE-Fluc cells, cytotoxicity counterscreen | Potency, µM (series often up to 46.1 µM), without a hit: at the top dose activity change, negative = cytotoxicity, actives largely listed as inhibitors | 2% of 1,400 active;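 also: potency is read from the fitted curve at half-maximal effect; cells exposed to compounds for 18 to 24 hours; % is scaled to controls: 0 for no effect and ±100 for the full control effect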
ARE-Fluc inh = Nrf2 inhibition confirmed, A549 ARE-luciferase | shares compounds with Nrf2 inh | A549 ARE-firefly luciferase reporter, luminescence | Potency, µM (series often up to 46.1 µM), for inactives: at the highest dose activity change, negative = inhibition, most hits filed as inhibitors | 74% of 1,400 active; also: potency is read from the fitted curve at half-maximal effect; % is scaled to controls: 0 for no effect and ±100 for the full control effect; nearly all actives have a fitted effect of over 65% in size
* hit, by the source's call; u = inconclusive; x = not tested or not shown; [ ] = remark or other dose. Most compounds without a hit are left out; they make up all but 2.7% or so of the library. Unless noted, calls follow the shape of the dose curve; as a rule, active = well fitted curve in the direction sought with a large enough effect; inconclusive = small, poorly fitted or top-dose-only effect, or another doubt; inactive = no such curve, though single readings can be large; an effect the other way counts as inactive or inconclusive.

SMILES	LDHA inh	A549 tox-1	Nrf2 activator	12-LOX inh	mIDH1 inhibitor	Nrf2 inh	FLuc enzyme inh	A549 tox-2	ARE-Fluc inh
Cc1cccc(-n2ncc3c2CCCC3NC(=O)C2(C(N)=O)CC2)c1C (centres undefined)	-6	-8%	-1%	216%	-5%	2.3µM*	-2%	-5%	3.7µM*
CC(C)CCNC(=O)C(c1ccncc1)N(Cc1cccs1)C(=O)Cn1nnc(-c2ccc(F)cc2)n1 (centres undefined)	6	u	9%	6%	-4%	2.6µM*	-3%	u	1.5µM*
COc1ccccc1N=c1oc2cc(O)ccc2cc1C(=O)NCC1CCCO1 (centres undefined)	14	x	2%	-8%	9%	u	-16%	0%	13µM*
CC(C)Sc1nc2c(c(=O)[nH]c(=O)n2C)n1Cc1ccc(Cl)cc1	-1	0%	3%	u	14%	u	x	x	x
Cc1nc2cc(NS(=O)(=O)c3ccccc3F)ccc2s1	-12	0%	0%	15%	-1%	-11%	x	x	x
CCN1/C(=C/c2ccc3cc(C)ccc3[n+]2CC)Sc2ccccc21	-15	u	-3%	45µM*	4%	0.73µM*	-2%	5.8µM*	x
COc1ccc(Cn2cccc(NC(=O)Nc3cccc(C#N)c3)c2=O)cc1	-7	-10%	3%	0%	12%	5.2µM*	-17%	5%	u
CCOC(=O)C1=C(C)N(CC)C(=S)NC1c1ccc(Cl)cc1 (centres undefined)	-1	-5%	0%	u	4%	u	x	x	x
CC(C)CCN1CCN(c2nc3c(c(=O)[nH]c(=O)n3C)n2Cc2ccc(Cl)cc2)CC1	-5	x	x	u	x	x	x	x	x
Cc1ccc(C(=O)Nc2sc3c(c2C(=O)O)CCC(C)C3)o1 (centres undefined)	-7	-22%	5%	13%	16%	5.8µM*	2.4µM*	-27%	5.2µM*
O=C(Nc1ccc(N2CCOCC2)cc1)c1ccc(Cl)c(S(=O)(=O)N2CCCCC2)c1	1	-7%	0%	0%	-9%	4.1µM*	-2%	-3%	5.2µM*
O=C(Oc1ccccc1N1C(=O)C2CCCCC2C1=O)c1ccc(Cl)cc1 (centres undefined)	-4	-3%	-1%	0%	4%	4.6µM*	-1%	-1%	6.5µM*
COc1ccc2[nH]c(=O)c(CN(Cc3cccs3)C(=S)Nc3cccc(C)c3)cc2c1	-5	0%	0%[9.22 µM]	-18%	2%	2.1µM*	0%	-10%	u
CC1=CC(=O)C2=C(C)CC[C@@H]3[C@H](OC(=O)[C@H]3C)[C@@H]12	-1	-3%	0%	1%	-11%	6.5µM*	6%	-8%	6.5µM*
COc1cccc(Cn2c(NCC(C)O)nc3c2c(=O)n(C)c(=O)n3C)c1 (centres undefined)	-3	x	x	11%	x	x	x	x	x
CC(=O)c1c(C)[nH]c(C(=O)/C(C#N)=C/c2cccc(C)c2)c1C	-7	-6%	19%	u	-6%	u	x	x	x
Cc1ccncc1-c1c(C)nn2c1N(C(=O)Cc1ccc(Cl)cc1)CCC2	x	x	x	-7%[176 µM]	x	x	x	x	x
CC(=O)Nc1ccc(C=NNc2ccc([N+](=O)[O-])cc2S(=O)(=O)Nc2ccccc2C(=O)O)cc1	-6	u	0%	u	-8%	11%	x	x	x
Cc1cccc(C(=O)Nc2ccnc(-c3ccncc3)n2)c1	-13	u	0%	485%	-13%	2.6µM*	-3%	1%	-24%
O=C(Nc1ccc(F)c(F)c1)c1cc(S(=O)(=O)C2CCS(=O)(=O)C2)ccc1F (centres undefined)	-1	x	x	u	x	x	x	x	x

Bioassay records deposited in PubChem by National Center for Advancing Translational Sciences (NCATS).
